Key:
Test in all cases: PBM binding z-score (relative to random genomic background probes); higher = stronger binding; sequences stand for … in GC…GCGATTGACAGCGTAGAATGAAGG
[1] = tested on: RARb homodimer (NR concentration 270 nM)
How it was run: (§1)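 Each nuclear receptor dimer, without ligand, was incubated for 1 h on custom Agilent 4×180K protein-binding microarrays. Binding was detected with antibodies against each partner (one per run), and scanned fluorescence was regression-normalized. The binding z-scores are referenced to random human genomic background probes.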

[2] = tested on: RARg:RXRa (NR concentration 270 nM, RXRa partner concentration 90 nM)
How it was run: as §1

[3] = tested on: RARg homodimer (NR concentration 270 nM)
How it was run: as §1

[4] = tested on: RXRa DBDmut IVT, anti-RXR (DBD mutation: RXRa K156A/R161A, NR concentration 90 nM)
How it was run: as §1

[5] = tested on: RXRa homodimer (NR concentration 180 nM)
How it was run: as §1

[6] = tested on: THRa:RXRa (NR concentration 90 nM, RXRa partner concentration 90 nM)
How it was run: as §1

[7] = tested on: THRa homodimer (NR concentration 90 nM)
How it was run: as §1

[8] = tested on: VDR homodimer (NR concentration 270 nM)
How it was run: as §1

Sequence | PBM binding z-score [1] | PBM binding z-score [2] | PBM binding z-score [3] | PBM binding z-score [4] | PBM binding z-score [5] | PBM binding z-score [6] | PBM binding z-score [7] | PBM binding z-score [8]
CCTCGGAGGACAACTGGAGGTCAGAGCTGCCAGA | 3.7 | 4.12 | 4.11 | 0.362 | 2.22 | 2.7 | 1.3 | 1.48
CAAACTAGGTCAAGAGGTCAAAGACCGCTTCCCG | 5.76 | 8.18 | 7.8 | 2.18 | 8.47 | 4.39 | 2.18 | 3.76
AGAACGAGGGCACGCCGAGTTGATAGCAGAGTAG | 1.2 | 1.96 | 2.36 | 1.75 | 1.47 | 1.96 | -0.089 | 1.81
AATACAGGGTCAATAGGCCAGAGTAGGTACGAAT | 3.5 | 5.29 | 4.37 | 2.4 | 4.89 | 3.03 | 0.474 | 2.13
CAAACTAGGTAAAGGTCAAAGTCGGTTTGTGCCA | 4.92 | 6.24 | 5.71 | 2.3 | 6.98 | 3.87 | 1.05 | 2.8
TAGCCTAGGTCATTGGGACAGTATAGTACGCATC | 2.92 | 3.97 | 4.51 | 1.52 | 3.13 | 2.95 | 1.14 | 1.44
AGTCAAAGTTCAGGACGAGGGAACGTAAAGCACG | 2.88 | 4.2 | 4.74 | 3.07 | 2.87 | 2.44 | 0.19 | 1.74
CGTCCAAGGTCAATGCTTGGTCAGTGAAAGCATT | 4.25 | 6.01 | 6.27 | 3.51 | 4.89 | 3.82 | 2.24 | 2.49
TCTTGTAGATCAAGAGGAGGTTAAGAAAGATCGA | 0.486 | 0.616 | 0.204 | 0.251 | 0.72 | 0.611 | -0.142 | -0.158
TTACCAAGGTGGAAGGTCGTTGATGCACGCCTTG | 0.907 | 0.595 | 0.158 | -0.443 | 1.43 | 0.674 | -0.0203 | 0.895
GATACAGGGTCAGCTAGAGGCCAGAATATGGAAA | 3.01 | 6.5 | 4.78 | 1.32 | 4.12 | 3.04 | 0.498 | 1
ATCTCTAGGTATAGATAGTTCAGTGAATGCAAAT | 0.907 | 0.662 | 0.781 | 0.321 | 0.447 | 0.433 | -0.135 | 0.864
TCTTGTAGATCAACAGGAGGATAAGAAAGATCGA | -0.517 | 0.227 | 0.396 | 0.36 | 0.432 | 0.177 | -0.392 | -0.362
TCTAGTTGGTTAAAGGTCACACACTCGAAATGCG | 5.19 | 6.13 | 5.53 | 2.21 | 6.72 | 4.02 | 2.69 | 2.78
CGTCAAAGTTCAAGGTAACGCAACAGAAAGCAGC | 3.59 | 5.16 | 6.13 | 4.31 | 4.24 | 2.97 | 1 | 3.74
TGGAGTAGGTTACCAATGGGGCATTCAGCTTTCT | 1.16 | 1.4 | 0.805 | -0.418 | 0.605 | 0.403 | -0.198 | -0.00533
CCGACTGGGGCAGAAAGGTTACCCTACCATCCGG | 2.2 | 1.35 | 0.99 | -0.847 | 1.43 | 1.07 | -0.0158 | -0.359
ATATGTAGGTTATCGGGTCAGTCAGTTTGCGCAT | 2.84 | 2.76 | 2.42 | 1.01 | 2.44 | 2.68 | 2.08 | 2.46
CTCGAAAGGGCGGTTGAGGTGAGTATACGGATAA | 0.872 | 0.317 | 0.636 | 0.039 | -0.0679 | 4.21 | 1.28 | 0.0137

Sequence | PBM binding z-score [1] | PBM binding z-score [2] | PBM binding z-score [3] | PBM binding z-score [4] | PBM binding z-score [5] | PBM binding z-score [6] | PBM binding z-score [7] | PBM binding z-score [8]
AGAATGAGGGTACCAAAGATCAGGGAAACGCTTG | 0.0111 | 0.44 | 0.506 | 0.104 | 0.821 | 0.502 | -0.667 | -0.0915
ATATGTAGGTGACATCCGGGTCATTCAGGCTATG | 2.79 | 3.31 | 1.95 | 0.715 | 3.03 | 3.53 | 2.11 | 2.66
ACAGACAGGTGATGAAGATAACTCAGGCTATCAT | 0.036 | 0.0914 | 0.567 | -0.415 | 0.164 | 0.061 | -0.111 | -0.302
ATATGTAGGTTAAGGGTCATTCATGTTGGTTCGC | 4.2 | 4.74 | 3.5 | 2.3 | 6.14 | 3.43 | 1.52 | 4.27
CCTACTGGGCCATTCAGAGTTCATTGATCATATG | 2.64 | 2.54 | 1.23 | 2.26 | 1.28 | 1.12 | 0.0171 | 5.74
CGAACTAGGTCATTGACAGGACAGCGAATAGTAA | 2.86 | 4.65 | 4.4 | 2.19 | 2.44 | 2.9 | 0.784 | 1.31
AGTCAAAGTACACTAGGTAACGTAAGATTCAGCT | 0.288 | 0.245 | 0.909 | 1.11 | 0.318 | 0.479 | -0.0974 | 0.127
GCTGCTTGGTCAACTGATGGTCAGCTAAAGCTCG | 0.641 | 0.828 | 0.795 | 0.0652 | -0.182 | -0.283 | -0.699 | -1.25
ACTTACGGGTCAACGAGGTTATAGCCCGCGTATA | 3.68 | 5.54 | 4.99 | 2.37 | 6.11 | 3.97 | 1.14 | 3.48
CCGACAGGGGCAAGGTTACCATAACGCACAGCCA | 1.43 | 1.58 | 1.94 | 0.0606 | 1.58 | 1.37 | 0.432 | 0.707
TCTTGTAGATTAATAGAGGTTAAGAAAGTGCGCT | 1.51 | 0.95 | 0.856 | 1.23 | 1.66 | 1.81 | -0.0934 | 0.699
ATATGTAGGTTAGCTGGGATCATTCAGACTAGGC | 0.428 | 0.559 | 0.765 | 0.0124 | 0.95 | 1.95 | -0.1 | 0.36
AGAATGAGGTTATTAAGATCAGGGAGTTGCGGTC | 0.826 | 1.05 | 0.672 | 1.99 | 1.78 | 2.17 | 0.897 | 1.39
TCTTGTAGATCAGCAGGTTAAGATAGCTGGCCAA | -0.0544 | -0.0434 | -0.135 | 0.631 | 0.48 | 0.172 | -0.238 | -0.295
CCTGCTGGGTCATGGTCAGCTAATCTACAGTATG | 2.6 | 3.56 | 3.65 | 0.81 | 2.88 | 2.04 | 0.0617 | -0.0341
ATCGATAGGTCGAGGTGAGTATAGAGAAAGGGAA | 1.05 | 1.68 | 2.13 | -0.314 | 1.47 | 1.63 | 0.0105 | -0.206
ACAGACAGGTGAGTGAAGGGAACTCAGCTGGACG | -0.231 | 0.199 | 0.0505 | -0.777 | 0.39 | 0.0282 | -0.679 | -0.331
CAAACTAGGTCACCGGAAGGTCACAGTCCGCATG | 5.72 | 8.31 | 7.76 | 2.19 | 6.67 | 4.49 | 3.69 | 3.04
AGTCCAAGTTCAGGACGAGGTAACGTAAAGCACG | 1.71 | 2.68 | 2.35 | 3.51 | 1.3 | 3.44 | 1.65 | 2.91

Sequence | PBM binding z-score [1] | PBM binding z-score [2] | PBM binding z-score [3] | PBM binding z-score [4] | PBM binding z-score [5] | PBM binding z-score [6] | PBM binding z-score [7] | PBM binding z-score [8]
GATACAGGGTCAGATAGAGGCCAGAGTATGGAAA | 3.28 | 6.34 | 4.42 | 1.75 | 4.42 | 3.16 | 0.893 | 1.42
CGTCCAAGGTCAATGCTAGGTCAGTGATAGCATT | 5.15 | 7.48 | 6.91 | 3.87 | 5.32 | 4.38 | 3.02 | 3.54
AGAATAAGGTTAAGATCAGGGAAACAGAATACAT | 1.25 | 2.16 | 1.8 | 0.838 | 2.38 | 2.66 | 1.26 | 0.515
ATAGGTAGGTTACATCCGGGTCATTCAGGCTATG | 2.84 | 3.6 | 2.45 | 0.326 | 2.96 | 3.77 | 2.45 | 3.59
GCATATAGGTAATACCAGGTGAAAGTCCGATTGT | 0.327 | 0.203 | 0.193 | 0.247 | 0.369 | 3.99 | 0.748 | -0.0397
ATCTTTAGGTAAGACTCAGTTCAGTGAAGAACGC | 0.715 | 0.526 | 0.533 | 0.843 | 0.131 | 1.28 | 0.881 | 1.44
AGTCAAAGTTCATCTAGGTTACGTAAGATATGCT | 4.3 | 5.85 | 6.39 | 4.52 | 5.4 | 3.45 | 0.553 | 6.02
CAAACTAGGTCAAGAGGACAAAGTCCGCTTCCCG | 3.78 | 4.36 | 5.19 | 1.45 | 2.74 | 3 | 1.29 | 0.916
TAGCCTAGGTTATTGGGCCAGTATAGTACGCATC | 0.536 | 0.395 | 0.586 | -0.294 | 0.452 | 0.29 | -0.377 | -0.529
AACTCTAGGTAACAAGTTCAGTGAAAGAGAGGAC | 1.66 | 1.03 | 1.2 | 1.13 | 0.731 | 1.4 | 0.448 | 2.39
CCTGCTAGGCCATGGTCAGCTAATCTACAGTATG | 0.329 | -0.00744 | 0.586 | 0.152 | -0.245 | -0.0916 | -0.719 | -0.711
ATCTCTAGGTAAGCAAGTTCAGTGAATGCCGAAC | 1.09 | 0.455 | 0.778 | 0.62 | 0.3 | 0.771 | 0.165 | 2.32
CTACAAAGGTGAACAAGGTCGTTGATTACTATTC | 3.33 | 3.64 | 3.01 | 1.76 | 3.64 | 3.69 | 1.37 | 2.51
ATCTCTAGGAAAAAGTTCAGTGAATCCCGAGGAT | 1.74 | 1.01 | 1.4 | 0.393 | 0.399 | 0.0597 | -0.127 | 1.42
CGTCAAAGTTCAACGAAGGTAACGTAAAGCACGC | 4.08 | 5.47 | 6.39 | 4.2 | 4.5 | 4.52 | 0.29 | 3.33
ATATGTAGGTTATCAGGTCATTCAGTTTGCGCAT | 3.6 | 3.19 | 2.93 | 1.91 | 3.12 | 3.72 | 3.81 | 3.81
GCTATTTGTTGAAAGGGCAACCGAATGATTCTCG | 2.2 | 1.01 | 1.26 | 1.28 | 0.98 | 0.638 | 0.181 | 0.657
TAGCCTAGGTCATGGGCCAGGATACCACGCGAAC | 2.85 | 4.26 | 4.49 | -0.534 | 3.86 | 3.22 | 1.33 | 0.424

— the supplement of paper PMC6555819
